# Source: PubChem
# Sampled rows, rich in hits. Any-hit rate of the full collection: about 2.3%.
# Rin1-Abl PPI inh = inhibitors of human Rin1-Abl protein interaction. P00519+Q13671. TR-FRET Rin1/Abl binding, biochemical. inhibition, % at 7.35 µM. 360,000 tested, 0.4% active. AID 588664; in the data active = inhibition above about 5%, passing the limit was not always enough
# IDE act = activators of human insulin-degrading enzyme in cells; activation, % at 5.96 µM; 340,000 tested, 0.073% active; P14735; AID 493087; HEK cells, FAbeta-B cleavage, fluorescence polarization; 0% vehicle, 100% cell-free pure enzyme wells;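 active = activation above the mean of all tested compounds plus 3 SD, set per screening campaign, cut at about 17% in these data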
# IDE inh = inhibits human insulin-degrading enzyme in HEK cells | P14735 | FAbetaB cleavage, fluorescence polarization | 320,000 tested, 0.41% active | inhibition, % at 5.59 µM;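 active = percent inhibition above the average of all tested compounds plus 3 SD, set per screening campaign, cut at about 16% in these data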;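 also: IDE supplied by intact live HEK cells; FP after avidin binding of uncleaved biotin substrate so inhibition keeps polarization high; 0% = DMSO wells and 100% = 60 µM reference IDE inhibitor Ii1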
# TPT1 inhibitor = blocks Candida albicans tRNA 2'-phosphotransferase; recombinant caTPT1, FP RNA substrate dephosphorylation; inhibition, % at 5 µM; 300,000 tested, 0.81% active; AID 1962;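 active = inhibition above the mean of all tested compounds plus 3 SD, set per screening campaign, cut at about 24% in these data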;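 also: plate controls were DMSO alone for no effect and ferristatin control at 100 nM for full effect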
# Calb FLC = affects C. albicans growth with fluconazole. C. albicans CaCi-2 (fluconazole-resistant clinical isolate) + fluconazole, Alamar Blue growth, 48 h. growth inhibition, % (no concentration beside the values). 300,000 tested, 0.57% active. AID 1979;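 active = growth inhibition above about 58% in most replicates, limit read from the data, passing the limit was not always enough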;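 also: all wells also contain fluconazole at 8 µg/ml as a sub-toxic cotreatment; 0% = median of DMSO wells and 100% = median of geldanamycin control wells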
# Rpn11 block = blocks the human proteasome subunit Rpn11. human 26S proteasome, Ub4-pepOG fluorescence polarization; 20S core pre-blocked with epoxomicin. inhibition, % at 20 µM. 360,000 tested, 0.59% active;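 active = inhibition at 20 µM, scaled to each plate's controls, above about 33%, limit read from the data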
# TPT1 inh confirm = confirmation of Candida albicans TPT1 inhibitors. shares compounds with TPT1 inhibitor. recombinant caTPT1, fluorescence polarization, RNase T1 coupled. inhibition, % at 5 µM. 2,400 tested, 74% active;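 active = inhibition above the primary screen limit, the mean inhibition of all tested compounds plus 3 SD, cut at about 25% in these data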
# RNase T1 inh = RNase T1 inhibition in TPT1 counter-screen. shares compounds with TPT1 inhibitor. RNase T1 cleavage, fluorescence polarization, 1536-well. inhibition, % at 5 µM. 2,400 tested, 83% active. AID 2153;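 active = inhibition above the solvent-only control well mean plus 3 SD, limit set per screening run, cut at about 23% in these data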;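 also: plate controls were DMSO wells with enzyme for no effect and wells without RNase T1 for full effect; inhibitors block cleavage so intact labeled substrate keeps polarization high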
# IDE inh confirm = cellular human IDE inhibition, confirmation. inhibition, % at 5.59 µM. HEK cells, FAbetaB cleavage, fluorescence polarization. shares compounds with IDE inh. 1,200 tested, 51% active;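 active = mean inhibition across triplicate wells above the cutoff set by the earlier primary insulin-degrading enzyme screen, cut at about 16% in these data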;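 also: 0% = DMSO wells and 100% = 60 µM reference IDE inhibitor Ii1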
# HEK cytotox = kills HEK cells in IDE inhibitor counter-screen; shares compounds with IDE inh; HEK293 cytotoxicity, ATP luminescence; inhibition, % at 5.59 µM; 1,200 tested, 28% active; in the data active = inhibition above about 22%;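 also: 0% = vehicle wells and 100% = reference cytotoxic drug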
# Rpn11 confirm = confirmation of human proteasome Rpn11 inhibitors. shares compounds with Rpn11 block. purified human 26S proteasome, Ub4-pepOG fluorescence polarization; proteasome pretreated with epoxomicin. inhibition, % at 20 µM. 1,900 tested, 29% active. AID 602318
# MMP-2 inh = MMP-2 (human) inhibition counter-screen; inhibition, % at 20 µM; shares compounds with Rpn11 block; 1,900 tested, 4% active; recombinant MMP-2, FRET peptide cleavage fluorescence;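 also: human MMP-2 activated beforehand with APMA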
# Target sequence (P08253 whole entry, looked up): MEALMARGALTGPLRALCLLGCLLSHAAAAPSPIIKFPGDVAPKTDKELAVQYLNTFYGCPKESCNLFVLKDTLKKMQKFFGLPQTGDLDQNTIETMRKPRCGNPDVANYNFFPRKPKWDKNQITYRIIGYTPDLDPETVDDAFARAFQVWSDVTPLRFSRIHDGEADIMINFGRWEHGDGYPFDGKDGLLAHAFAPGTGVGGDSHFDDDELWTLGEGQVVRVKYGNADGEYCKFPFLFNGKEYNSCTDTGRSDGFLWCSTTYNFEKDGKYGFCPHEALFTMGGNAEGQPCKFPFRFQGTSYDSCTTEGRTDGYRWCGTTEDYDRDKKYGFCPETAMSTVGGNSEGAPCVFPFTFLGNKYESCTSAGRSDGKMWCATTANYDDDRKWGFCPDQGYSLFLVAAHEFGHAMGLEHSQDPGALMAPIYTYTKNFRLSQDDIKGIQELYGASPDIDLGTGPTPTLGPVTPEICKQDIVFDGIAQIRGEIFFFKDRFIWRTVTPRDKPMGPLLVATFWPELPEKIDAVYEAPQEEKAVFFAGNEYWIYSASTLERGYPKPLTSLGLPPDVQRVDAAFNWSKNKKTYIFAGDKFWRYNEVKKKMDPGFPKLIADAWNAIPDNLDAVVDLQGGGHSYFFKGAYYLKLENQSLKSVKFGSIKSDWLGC
# Thrombin inh = thrombin (bovine) inhibition counter-screen. inhibition, % at 20 µM. bovine thrombin cleavage of Ub4-pepOG, fluorescence polarization. shares compounds with Rpn11 block. 1,900 tested, 13% active;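 active = mean inhibition at least 40% at 20 µM, or signal 3 deviations below plate average, so some actives read negative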;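 also: plate controls were thrombin with DMSO for no effect and buffer wells lacking thrombin for full effect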
# * = called active by the depositor; ? = inconclusive; / = no result shown. Rule as the data show it, unless noted: active = inhibition above about 40%; inactive = the rest.
SMILES,Rin1-Abl PPI inh,IDE act,IDE inh,TPT1 inhibitor,Calb FLC,Rpn11 block,TPT1 inh confirm,RNase T1 inh,Rpn11 confirm,MMP-2 inh,Thrombin inh,others
CCCN1CCc2c(sc(NC(=O)c3ccc(S(=O)(=O)N4CCCC4)cc3)c2C(N)=O)C1,-5,-15,12,120*,-1,47*,132*,132*,22,-7,11,
CC(C)c1ccc(N=C2NN=C(c3cccs3)CS2)cc1,-4,5,4,40*,-20,80*,42*,50*,-1,-1,3,
Cc1sc2nc(CSc3nnc(Cc4cccs4)n3C3CCCCC3)[nH]c(=O)c2c1C,0,5,1,38*,13,72*,66*,74*,102*,-7,59*,
O=C(Nc1ccc(C(O)c2ccccc2)cc1)[C@@H]1O[C@H](CO)[C@H](O)[C@H](O)[C@H]1O (stereo partly drawn),2,/,/,/,/,-5,/,/,/,/,/,
NS(=O)(=O)c1cc(C(=O)NC2CCSc3ccccc32)ccc1Cl (stereo not drawn),1,0,1,54*,3,106*,67*,3,98*,22,61*,
Cc1ccc(S(=O)(=O)N2CCOCC2)cc1C(=O)OCC(=O)NC1CCCC(C)C1C (stereo not drawn),1,3,0,/,/,0,/,/,/,/,/,
COc1ccc(-c2cc(CNc3nc(NC(C)C)nc4cc(-c5ccccc5)sc34)on2)cc1,-2,/,/,/,/,5,/,/,/,/,/,
COc1ccc(CCNC(=O)CCNC(=O)c2ccccc2Cl)cc1,0,5,-4,1,11,0,/,/,/,/,/,
COc1ccc(CCn2c(=N)c(C(=O)NC3CCCC3)cc3c(=O)n4ccccc4nc32)cc1OC,-4,4,1,28*,-4,42*,45*,57*,34,-27,24,
Cc1ccc(N(C)S(=O)(=O)c2c[nH]c3ccc([N+](=O)[O-])cc23)cc1,-2,0,-6,-1,8,3,/,/,/,/,/,
Cc1nnsc1C(=O)NC1CCCc2c1cnn2-c1cc(F)cc(F)c1 (stereo not drawn),-2,7,0,-2,5,-14,/,/,/,/,/,
O=C(CSc1ncnc2scc(-c3ccccc3)c12)N1CCN(Cc2ccc3c(c2)OCO3)CC1,-3,0,5,41*,-11,50*,66*,77*,34,19,21,
COc1cc(/C=C2\NC(=S)N(C)C2=O)ccc1O,-3,-22,12,27*,10,73*,30*,35*,54*,49*,43*,
CC(C)(C)c1ccc(Oc2ncccc2NC(=O)c2cccs2)cc1,0,5,-4,4,3,-4,/,/,/,/,/,
O=c1[nH]c(=O)n(C2CCCCCC2)c(O)c1C=NCc1ccc(F)cc1,-3,3,0,-3,-2,6,/,/,/,/,/,
COc1ccccc1N1C(=N)S/C(=C\c2ccc(-c3ccccc3C(=O)O)o2)C1=O,0,-7,14,57*,-4,70*,76*,87*,74*,24,47*,
C/C(=N\Nc1ccc([N+](=O)[O-])cc1)c1cc2ccccc2o1,-4,-20,18*,111*,4,108*,111*,113*,60*,-47,35,IDE inh confirm=8;HEK cytotox=10
O=C(O)CCCN1C(=O)/C(=C/c2ccc(-c3nc4ccccc4s3)o2)SC1=S,-3,0,3,48*,?,185*,95*,103*,44*,-16,-64,
CCN(CC)c1ccc(/C=N/NC(=O)c2ccco2)c(O)c1,-4,-1,2,27*,89*,47*,48*,59*,16,-26,8,
Cc1cccc2sc(NC(=O)C3CCCN(S(=O)(=O)c4cccc5nonc45)C3)nc12 (stereo not drawn),2,2,0,43*,0,58*,39*,49*,41*,-27,-19,
Cc1[nH]c2ccccc2c1/C=N/Nc1ccc([N+](=O)[O-])cc1,-1,-3,2,95*,7,119*,100*,102*,83*,-28,81*,
CCNc1ccc(Br)cc(C(=O)/C=C/c2ccc3c(c2)OCO3)c1=O,3,3,-2,31*,-4,71*,26*,48*,20,9,1,
COc1cc(/C=C2\SC(N)=NC2=O)cc(Cl)c1O,-5,-42,26*,43*,-9,114*,60*,71*,76*,-24,57*,IDE inh confirm=47*;HEK cytotox=12
O=C(CSc1nnc(-c2ccc(Br)cc2)o1)Nc1cccc(C(=O)O)c1,-4,1,3,3,2,0,/,/,/,/,/,
COc1ccc(-n2ccn(CC(=O)Nc3ccccc3OC)c(=O)c2=O)cc1,2,5,-3,0,0,2,/,/,/,/,/,
SMILES,Rin1-Abl PPI inh,IDE act,IDE inh,TPT1 inhibitor,Calb FLC,Rpn11 block,TPT1 inh confirm,RNase T1 inh,Rpn11 confirm,MMP-2 inh,Thrombin inh,others
O=C(CCNS(=O)(=O)c1ccc(Br)cc1)Nc1cccc(F)c1,0,-2,4,-3,4,1,/,/,/,/,/,
Cc1ccccc1Nc1cccc2nonc12,-1,0,1,37*,7,40*,42*,54*,22,-7,4,
Cc1ccccc1N1C(=O)C(Cc2ccc(F)cc2)S/C1=C(\C#N)C(N)=O (stereo not drawn),2,/,0,26*,2,45*,7,11,6,-12,0,
Cc1ccnc(N=Cc2c(O)ccc3oc4c(c23)CCCC4)c1,/,/,1,-9,/,/,/,/,/,/,/,
COc1ccc(C)cc1N(CC(=O)N1CCCCCC1)S(=O)(=O)c1ccc(C)cc1,-1,1,0,-1,-3,3,/,/,/,/,/,
COc1cc(SC)ccc1C(=O)NNC(=O)c1cc(C)oc1C,2,5,5,-3,-1,-2,/,/,/,/,/,
Cc1ccc(-c2ccc(/C=N/n3cnnc3)o2)cc1,-2,6,-2,0,3,-2,/,/,/,/,/,
N#Cc1c(N)n(-c2ccccc2N)c2nc3ccccc3nc12,-1,4,1,7,-2,12,/,/,/,/,/,
